The entries come from a sample that favours hits as a whole.
APEX1 inh = blocks human APE1 abasic DNA cleavage; P27695; recombinant APE1, TAMRA/BHQ-2 abasic DNA cleavage fluorescence; Potency, µM (top dose mostly 65.8 µM), inactives show top-dose activity change, negative = inhibition, hits mostly inhibitors; hit rate 0.35% among 350,000; AID 2517;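 further: plate controls were vehicle for no effect and reference inhibitor for full effect; nearly all actives have a fitted effect of over 55% in size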
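APE1 at 0.75 nM final was preincubated with compound 15 min at room temperature, then 50 nM double-stranded THF abasic-site substrate (5'-TAMRA/3'-BHQ-2) was added. Fluorescence (ex 525/em 598 nm) was read kinetically; third-minus-first read gave activity.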
TDP1 inh = blocks human tyrosyl-DNA phosphodiesterase 1; Q9NUW8; Potency, µM (doses to about 130 µM), inactives show at the top dose activity change, negative = inhibition, hits mostly inhibitors; recombinant TDP1, AlphaScreen DNA substrate cleavage; AID 485290; hit rate 0.28% among 350,000; further: nearly all actives have a fitted effect of over 40% in size
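Steps: enzyme plus compound, 15 min RT; add biotin/phosphotyrosine-FITC oligonucleotide (15 nM final), react 5 min; add donor/acceptor beads (10 ug/ml final), 10 min; read AlphaScreen. Tdp1 at 1 nM final.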
BLM helicase inh = blocks DNA unwinding by human BLM helicase; P54132; recombinant BLM DNA unwinding, fluorescence dequenching; Potency, µM (doses to about 56.1 µM), for the others: at the top dose activity change, negative = inhibition, usual class: inhibitors; hit rate 0.2% among 350,000;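 further: plate controls were vehicle for no effect and no enzyme for full effect; nearly all actives have a fitted effect of over 35% in size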
Target sequence (P54132 whole entry, looked up): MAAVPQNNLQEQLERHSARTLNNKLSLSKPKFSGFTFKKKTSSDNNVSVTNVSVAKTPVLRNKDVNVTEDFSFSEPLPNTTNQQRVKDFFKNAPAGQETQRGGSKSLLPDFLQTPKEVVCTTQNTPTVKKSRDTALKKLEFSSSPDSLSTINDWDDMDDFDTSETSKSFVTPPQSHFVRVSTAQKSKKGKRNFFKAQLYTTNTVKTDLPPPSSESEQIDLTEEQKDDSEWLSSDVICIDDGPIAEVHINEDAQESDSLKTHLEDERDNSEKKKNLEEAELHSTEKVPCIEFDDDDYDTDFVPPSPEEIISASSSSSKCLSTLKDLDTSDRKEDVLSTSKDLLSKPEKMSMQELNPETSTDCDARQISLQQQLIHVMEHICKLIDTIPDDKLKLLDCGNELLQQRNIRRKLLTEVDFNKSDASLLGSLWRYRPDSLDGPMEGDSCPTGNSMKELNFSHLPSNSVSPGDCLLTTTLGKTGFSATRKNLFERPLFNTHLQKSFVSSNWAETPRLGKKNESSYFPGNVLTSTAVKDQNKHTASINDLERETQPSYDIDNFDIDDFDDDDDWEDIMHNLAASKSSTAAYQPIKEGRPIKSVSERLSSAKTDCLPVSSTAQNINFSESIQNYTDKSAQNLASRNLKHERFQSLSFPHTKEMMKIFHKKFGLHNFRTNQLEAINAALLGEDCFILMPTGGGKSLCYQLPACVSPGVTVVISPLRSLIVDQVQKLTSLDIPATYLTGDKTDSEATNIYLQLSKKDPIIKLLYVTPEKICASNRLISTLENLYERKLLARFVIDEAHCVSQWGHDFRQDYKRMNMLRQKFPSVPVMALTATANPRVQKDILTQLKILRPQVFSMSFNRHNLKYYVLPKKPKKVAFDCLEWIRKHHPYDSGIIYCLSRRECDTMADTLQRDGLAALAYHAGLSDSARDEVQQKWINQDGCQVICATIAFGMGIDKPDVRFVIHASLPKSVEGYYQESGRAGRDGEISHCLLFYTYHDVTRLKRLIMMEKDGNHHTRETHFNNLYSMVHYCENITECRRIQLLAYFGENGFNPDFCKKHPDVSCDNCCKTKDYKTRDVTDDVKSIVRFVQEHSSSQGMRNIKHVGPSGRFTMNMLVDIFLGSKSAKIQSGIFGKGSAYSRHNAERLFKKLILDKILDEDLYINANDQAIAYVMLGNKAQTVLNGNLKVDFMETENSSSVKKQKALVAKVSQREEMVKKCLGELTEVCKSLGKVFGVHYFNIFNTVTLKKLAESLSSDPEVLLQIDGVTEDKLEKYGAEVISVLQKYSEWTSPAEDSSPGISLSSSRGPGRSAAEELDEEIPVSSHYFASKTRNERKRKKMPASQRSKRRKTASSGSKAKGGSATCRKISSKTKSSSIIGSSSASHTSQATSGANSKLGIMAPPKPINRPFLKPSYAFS
RECQ1 inh-1 = RECQ1 (human) helicase inhibition; AID 2549; Potency, µM (highest dose often 57.3 µM), for the others: at the highest dose activity, negative = inhibition, actives largely listed as inhibitors; hit rate 0.54% among 240,000; RECQ1 DNA unwinding, red fluorescence kinetic read;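 further: plate controls were vehicle for no effect and no enzyme for full effect; nearly all actives have a fitted effect of over 30% in size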
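50 nM RECQ1T1 preincubated 15 min with compound in Tris pH 8.0 buffer with MgCl2, DTT, Tween-20 and 2.5 ug/ml poly(dI-dC); started with 200 nM TAMRA/BHQ-2 forked duplex and 2 mM ATP. Unwinding read as fluorescence (525/598 nm), two reads 2 h apart.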
KDM4E inh = inhibitors of human JMJD2E histone demethylase; B2RXH2; Potency, µM (series often up to 57.1 µM), for inactives: top-dose activity change, negative = inhibition, hits mostly inhibitors; hit rate 1.6% among 230,000; JMJD2E catalytic domain, FDH-coupled NADH fluorescence (FDH is formaldehyde dehydrogenase); AID 2147; active means well fitted inhibition curve with a large enough effect, not every such curve was filed as active; inconclusive means small, poorly fitted or top-dose-only effect, or another doubt; inactive means no such curve, though single readings can be large or run the other way;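 further: 0% = wells with enzyme and -100% = buffer wells without enzyme; nearly all actives have a fitted effect of over 50% in size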
GCN5L2 inh = GCN5L2 (KAT2A) acetyltransferase inhibition | Q92830 | GCN5L2 HAT assay, ThioGlo1 CoA-SH fluorescence | Potency, µM (titrated, usually from 58.9 µM), for the others: at the top dose activity change, negative = inhibition, most hits filed as inhibitors | hit rate 0.21% among 390,000 | AID 504327
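Enzyme at 20nM final was mixed with library compounds for 15 min at room temperature. Peptide H3(1-25) at 75uM, acetyl-CoA at 70uM and ThioGlo1 at 50uM were then added. Plates were read immediately and after 20 min (Ex340nm/Em540nm).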
RECQ1 inh conf = confirmation of human RECQ1 helicase inhibitors; shares compounds with RECQ1 inh-1; RECQ1 helicase DNA unwinding, fluorescence; Potency, µM (titrated, usually from 229 µM), inactives show at the highest dose activity change, negative = inhibition, most hits filed as inhibitors; hit rate 28% among 610; AID 2708; further: nearly all actives have a fitted effect of over 45% in size
RECQ1 ADP FP = ADP displacement flagged in RECQ1 inhibitor counter-screen; shares compounds with RECQ1 inh-1; ADP fluorescence polarization displacement counterscreen; Potency, µM (titrated, usually from 228 µM), for inactives: top-dose activity change, negative = inhibition, actives largely listed as inhibitors; hit rate 27% among 530; further: nearly all actives have a fitted effect of over 45% in size
RECQ1 inh-2 = RECQ1 helicase inhibition confirmed, round 2; shares compounds with RECQ1 inh-1; recombinant RECQ1 DNA unwinding, red fluorescence; Potency, µM (top dose mostly 119 µM), without a hit: at the highest dose activity, negative = inhibition, most hits filed as inhibitors; hit rate 15% among 1,100; further: nearly all actives have a fitted effect of over 50% in size
* marks the source's active call; other numbers are inactive results; i = inactive; ? = inconclusive; nt = not tested or not shown; [ ] = dose if it differs, or a comment. Unless noted, the call rests on the fitted dose curve; in most records, active means well fitted curve in the direction sought with a large enough effect; inconclusive means small, poorly fitted or top-dose-only effect, or another doubt; inactive means no such curve, though single readings can be large; an effect the other way counts as inactive or inconclusive. Unless noted, on the % scale 0 is the no-effect control and ±100 the full control effect; potency means the concentration at half of the fitted maximal effect.

SMILES	APEX1 inh	TDP1 inh	BLM helicase inh	RECQ1 inh-1	KDM4E inh	GCN5L2 inh	RECQ1 inh-2	others
Cc1ccc(-c2nc3c(c(=O)[nH]c(=O)n3Cc3ccccc3)n2C)o1	22µM*	40µM*	?	14µM*	?	?	?	RECQ1 inh conf=?
O=C(CN1CCN(c2ccc(O)cc2)CC1)Nc1cc(S(=O)(=O)N2CCCC2)ccc1Cl	-10%	7%	-15%	13µM*	?	-11%	-11%	RECQ1 inh conf=6%[114 µM];RECQ1 ADP FP=-4%[91.9 µM]
CC1(C)Cc2c(C#N)c(N3CCN(C(=O)c4ccco4)CC3)nc(-c3ccco3)c2CS1	7%	0%	?	-1%	-1%	?	nt
CC1=NN(c2ccc(N)cc2)C(=O)C1	?	5%	-24%	?	?	-14%	-2%
Cc1cc(C(=O)COC(=O)CNC(=O)c2ccco2)c(C)n1Cc1ccco1	?	8%	-17%	?	-2%	-16%	-6%
Cc1ccccc1NC(=O)CSc1nccn1C	nt	-2%	-3%	nt	nt	-1%	nt
O=C(NN1C(=O)/C(=C/C=C/c2ccco2)SC1=S)c1ccccc1O	2µM*	nt	?	2.5µM*	13µM*	?	nt	RECQ1 inh conf=13µM*;RECQ1 ADP FP=14µM*
CCOc1ccc2c(c1)C(C)=CC(C)(C)N2	15%	7%	6%	-4%	?	-10%	nt
CC1=Nc2ccccc2/C1=C/c1nc(-c2ccc(C)s2)oc1O	-12%	5%	-7%	?	?	-13%	?
O=S(=O)(c1ccccc1Br)N1CCN(c2nc(-c3ccccc3)nc3ccccc23)CC1	nt	0%	nt	nt	nt	nt	nt
COc1ccccc1/C=N/NC(=O)c1ccc(NC(=O)c2cccc([N+](=O)[O-])c2)cc1	10%	3%	0%	-2%	-3%	6%	nt
COc1ccc(OCCn2cc(/C=N/NC(=O)c3ccncc3)c3ccccc32)cc1	3%	8%	-13%	-25%	?	-5%	nt
Cc1cc2c(s1)c1cnn(Cc3ccccc3F)c(=O)c1n2C(C)C	nt	-8%	nt	nt	nt	nt	nt
CC(C)(C)OC(=O)CC(=O)NNC(=O)c1cc2ccccc2[nH]1	nt	-1%	nt	nt	nt	nt	nt
CC(C)(C)c1ccc(-c2nnc(SCCC#N)n2C2CCCC2)cc1	11%	-1%	-8%	14µM*	-1%	-5%	-16%	RECQ1 inh conf=-1%[114 µM];RECQ1 ADP FP=16%[91.9 µM]
Cc1cc(C)n2nc(C(=O)OCC(=O)c3cc(C)n(C)c3C)nc2n1	-10%	nt	-15%	?	5%	-17%	?
C=CCc1cccc(/C=N/NC(=O)CN2CCN(Cc3ccccc3)CC2)c1O	19%	15%	-24%	22µM*	nt	-20%	nt	RECQ1 inh conf=?;RECQ1 ADP FP=11µM*
O=C(c1ccco1)N(CCC(c1ccccc1)c1ccco1)Cc1ccccc1 (stereo unspecified)	?	1%	-25%	11µM*	-8%	-25%	45µM*	RECQ1 inh conf=?;RECQ1 ADP FP=20%[91.9 µM]
COCCn1c(N)c(C(=O)NCc2cccs2)c2nc3ccccc3nc21	?	?	-13%	?	?	-27%	-16%
Cc1cc(N)n(-c2ccc(C)c(C)c2)n1	?	8%	-4%	-6%	-5%	-3%	nt
Cc1cccc(Cn2cnc3c(cnn3C(C)(C)C)c2=O)c1	-4%	nt	nt	nt	nt	nt	nt
O=C1CCc2cc(S(=O)(=O)Nc3cccc(F)c3)ccc2N1	nt	-3%	nt	nt	nt	nt	nt
Cc1cc(=O)[nH]c(N/N=C/c2cc(C)n(-c3ccccc3)c2C)n1	1%	7%	-3%	-4%	?	-6%	nt
NS(=O)(=O)c1cccc(NS(=O)(=O)c2ccc(/C=C/C(=O)OCC(=O)c3ccc(Br)cc3)cc2)c1	-1%	4%	-14%	?	0%	-8%	-1%
C/C(N)=C(/C#N)C(=O)COC(=O)C1Cc2ccccc2CN1S(C)(=O)=O (stereo unspecified)	?	?	-15%	?	-1%	-9%	?
SMILES	APEX1 inh	TDP1 inh	BLM helicase inh	RECQ1 inh-1	KDM4E inh	GCN5L2 inh	RECQ1 inh-2	others
Cc1ccc(C)n1-c1sccc1C(=O)O	7.9µM*	nt	-17%	20µM*	4%	?	nt	RECQ1 inh conf=-76%[114 µM]
O=S(=O)(Nc1nc2ccccc2nc1Nc1cccc(S(=O)(=O)N2CCCCC2)c1)c1ccccc1	-6%	5%	-19%	?	?	?	?
CCOc1c2c(c(-c3ccc4c(c3)OCO4)c3cc(OC)c(OC)cc13)C(=O)OC2	nt	3%	nt	nt	nt	nt	nt
O=C(CSc1nnc(-c2ccncc2)n1Cc1ccco1)Nc1nc(-c2ccccc2)cs1	-5%	3%	-10%	i	4%	-2%	nt	RECQ1 inh conf=-16%;RECQ1 ADP FP=41%
O=C1OC(c2ccc(F)cc2)=C/C1=C\c1ccc([N+](=O)[O-])o1	3%	-10%	-23%	22µM*	?	?	nt	RECQ1 inh conf=-5%[114 µM]
COC(=O)Nc1ccc(S(=O)(=O)N2CCCCC2C(=O)O)cc1 (stereo unspecified)	2%	-3%	-4%	i	7%	-5%	nt	RECQ1 inh conf=-4%;RECQ1 ADP FP=8%
COc1ccc(C(=O)c2ccccc2)c(O)c1	2%	-8%	0%	-2%	9%	-12%	nt
CCCCn1c(SCC(=O)NCc2ccco2)nc2ccc(N3CCOCC3)cc2c1=O	7%	-2%	-4%	?	?	-8%	?
C[n+]1ccccc1/C=C/c1ccc([N+](=O)[O-])cc1	8%	nt	1%	nt	nt	0%	nt
CCCCC(CC)CNC(=O)c1ccc2c(=O)n(CCOC)c(=O)[nH]c2c1 (stereo unspecified)	nt	3%	-5%	nt	nt	-2%	nt
Cc1c(C(=O)Nc2ccccc2)cn2c(nc3ccccc32)c1C#N	1%	7%	-4%	i	?	-14%	nt
CCN(c1ccc(OC)cc1)S(=O)(=O)c1ccc2c(c1)CCN2C(=O)CCC(=O)O	-1%	-3%	0%	-10%	-1%	2%	nt	RECQ1 inh conf=9%;RECQ1 ADP FP=-12%

Compound activity: PubChem BioAssay, National Center for Advancing Translational Sciences (NCATS)
